Assay outcomes (PubChem BioAssay)
ASM inhibitor = Inhibitors of Secretory Acid Sphingomyelinase (S-ASM): qHTS | placental ASM, HMU-PC fluorogenic substrate, 60 min | Potency, µM (top dose mostly 57.5 µM), inactives show at the top dose activity change, negative = inhibition, actives largely listed as inhibitors | 0.006% of 340,000 active | Sphingomyelin phosphodiesterase (Homo sapiens), P17405; note: potency is the fitted concentration of half-maximal effect
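Fluorogenic HMU-PC substrate (9 uM final) is turned over by placental ASM in 60 min at 37 C after a 10 min compound preincubation. Reaction ended by alkaline stop (pH 10), with fluorescence read at 386/447 nm.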
Mm-Cpn inhibitor = Inhibitors of TCP-1 ring complex (TRiC) of Methanococcus maripaludis (MmCpn): qHTS; 0.031% of 330,000 active; Chaperonin Mm-Cpn (Methanococcus maripaludis); Potency, µM (series often up to 76.9 µM), for the others: at the highest dose activity, negative = inhibition, hits mostly inhibitors; purified Mm-Cpn ATPase, ADP Transcreener TR-FRET; note: potency is the fitted concentration of half-maximal effect; % is set by controls: 0 for no effect and ±100 for the full control effect; nearly all actives have a fitted effect of over 80% in size
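Compound-treated chaperonin, 25 nM final, turns over 10 uM ATP at 37°C for 30 min following a 10 min preincubation; ADP generated competes with ADP-d2 for Eu-cryptate antibody, lowering FRET.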
p53 reactivator = qHTS assay for re-activators of p53 using a Luc reporter | AID 504706, 2011 | 0.063% of 320,000 active | H1299 p53-A138V BP100-luciferase reporter, luminescence, 24 h | Potency, µM (highest dose often 92.2 µM), for the others: at the top dose activity change, positive = activation, most hits filed as activators; note: potency is the fitted concentration of half-maximal effect; % of control where 0% means no effect; nearly all actives have a fitted effect of over 45% in size
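p53-null H1299 cells stably carrying temperature-sensitive p53-A138V and a BP100-luciferase reporter were pinned with compounds (4-point, 1:5 series) and held 24 hrs at 37 deg C. Luminescence was read 10 min after detection reagent.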
PINK1 modulator = A Quantitative High throughput Screen to Identify Chemical Modulators of PINK1 Expression. PINK1 immunofluorescence, high-content cytometry, 24 h. Potency, µM (top dose mostly 76.6 µM), without a hit: top-dose activation (PINK1 increase), hits mostly activators. 0.2% of 410,000 active; active = well fitted activation curve with a large enough effect; inconclusive = small, poorly fitted or top-dose-only effect; cell line not stated here; note: potency is the fitted concentration of half-maximal effect; % of control where 0% means no effect; nearly all actives have a fitted effect of over 65% in size
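Compound titrations (5 concentrations, 24 h) on a stable cell line; DMSO and CCCP controls. Endpoint: fixed-cell PINK1 immunofluorescence with mitochondrial, cell and nuclear markers, scanned by microplate cytometer.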
ALOX12 inh = Primary qHTS assay for inhibitors of human arachidonate 12S-lipoxygenase (ALOX12): Round 2 | Polyunsaturated fatty acid lipoxygenase ALOX12 (Homo sapiens), P18054 | purified 12hLO, xylenol orange hydroperoxide absorbance | Potency, µM (top dose mostly 108 µM), without a hit: at the top dose activity change, negative = inhibition, hits mostly inhibitors | 1.1% of 580,000 active; note: potency is the fitted concentration of half-maximal effect; % is set by controls: 0 for no effect and ±100 for the full control effect
Target sequence (P18054 whole entry, looked up): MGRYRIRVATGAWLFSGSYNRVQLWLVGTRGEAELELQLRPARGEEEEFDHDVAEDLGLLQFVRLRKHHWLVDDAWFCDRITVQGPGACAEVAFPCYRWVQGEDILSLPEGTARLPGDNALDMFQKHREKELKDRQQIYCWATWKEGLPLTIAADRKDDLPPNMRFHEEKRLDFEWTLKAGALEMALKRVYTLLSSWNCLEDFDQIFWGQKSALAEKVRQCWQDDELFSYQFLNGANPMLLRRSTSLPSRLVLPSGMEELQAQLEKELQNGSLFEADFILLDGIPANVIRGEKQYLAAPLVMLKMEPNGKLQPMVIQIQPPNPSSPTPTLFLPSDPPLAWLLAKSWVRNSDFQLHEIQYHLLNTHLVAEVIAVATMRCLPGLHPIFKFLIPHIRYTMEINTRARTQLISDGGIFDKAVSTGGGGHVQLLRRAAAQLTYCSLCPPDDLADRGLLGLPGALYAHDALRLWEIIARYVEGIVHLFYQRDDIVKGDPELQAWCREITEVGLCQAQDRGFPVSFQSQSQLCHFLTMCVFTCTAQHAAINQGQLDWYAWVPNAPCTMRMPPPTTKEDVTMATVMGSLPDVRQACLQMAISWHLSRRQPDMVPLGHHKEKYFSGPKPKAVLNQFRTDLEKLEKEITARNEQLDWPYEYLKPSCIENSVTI
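Purified human 12hLO (150 nM final) in 25 mM Hepes, 0.01% Triton X-100, pH 7.0 was preincubated 15 min at room temperature with compound. Then 40 uM arachidonic acid was added, 30 min. Hydroperoxide was read by Fe-XO absorbance ratio 573/405 nm.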
CCT chaperon mod = High-Throughput Screening for Modulators of Cytosolic Chaperonin Activity. activity change, % (test concentration not listed), hits read low. 0.3% of 360,000 active. purified chaperonin ATPase assay, HTRF ADP detection, 30 min. AID 651819, 2012; in the data active = activity change below about -30%; note: % is set by controls: 0 for no effect and ±100 for the full control effect
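We incubate TRiC, 40 or 20 nM final, with library compounds at 76 uM and 10 uM ATP for 30 min at 37 °C. ADP formed is detected with Transcreener HTRF reagents after 30 min at room temperature.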
Active calls of the source: *; [ ] = dose if it differs, or a comment. An excerpt weighted towards active compounds, which were near 1.4% of everything screened. Unless noted, calls come from the whole dose curve; as a rule, active = well fitted curve in the direction sought with a large enough effect; inconclusive = small, poorly fitted or top-dose-only effect, or another doubt; inactive = no such curve, though single readings can be large; an effect the other way counts as inactive or inconclusive.

For CCOC(=O)c1cnc2ccc(OC)cc2c1Nc1ccccc1OC the results were ALOX12 inh -18%.
`CCCCCCc1cc2cc(C(=O)Nc3ccc(OC)cc3)c(=O)oc2cc1O` gave ASM inhibitor 337%, Mm-Cpn inhibitor -1%, p53 reactivator 3%, PINK1 modulator 40µM*, ALOX12 inh -18% and CCT chaperon mod -2.
O=C(CCc1ccccc1)Nc1cccc(S(=O)(=O)N2CCOCC2)c1 was read as ASM inhibitor 1%, Mm-Cpn inhibitor 0%, p53 reactivator 5%, PINK1 modulator 1%, ALOX12 inh 25% and CCT chaperon mod -35*.
For COc1ccc(Cc2n[nH]c(=S)n2CC(C)C)cc1 the results were ALOX12 inh 14µM*.
`COc1ccc(C2OCC3OC(OC)C(OCc4ccccc4)C(O)C3O2)cc1` (configuration not stated) gave ALOX12 inh -40%.
For CCN(C(=O)c1cn(C)c(=O)c2cc(OC)c(OC)cc12)c1ccc(C)c(C)c1 the results were ALOX12 inh -20%.
Screening O=S(=O)(NCc1ccnc(N2CCOCC2)c1)c1ccc(Cl)cc1C(F)(F)F returned ALOX12 inh 2%.
For COC(=O)c1sc2ccccc2c1N the results were ASM inhibitor inactive, Mm-Cpn inhibitor -5%, p53 reactivator 4%, PINK1 modulator -1%, ALOX12 inh 35µM* and CCT chaperon mod -2.
`CNC(=S)NNC(=O)c1ccc(Cl)c(Cl)c1` gave ALOX12 inh 41%.
`S=C(NCCCc1ccccc1)NC1CCCCC1` gave ASM inhibitor 3%, Mm-Cpn inhibitor 0%, p53 reactivator inconclusive, PINK1 modulator 3%, ALOX12 inh 45µM* and CCT chaperon mod -1.
Screening CCCCn1c(=O)n(CC(O)COc2cccc3ccccc23)c(=O)c2c1ncn2C1CCCC1 (configuration not stated) returned ALOX12 inh 13%.
Cc1ccc(C2=NC(C(F)(F)F)(C(F)(F)F)c3c(n(-c4ccc(F)cc4)c(=O)[nH]c3=O)N2)cc1 was read as ASM inhibitor -3%, Mm-Cpn inhibitor 0%, p53 reactivator -4%, PINK1 modulator 40µM*, ALOX12 inh 9% and CCT chaperon mod -2.
OC(CNCc1ccco1)Cn1c2ccc(Br)cc2c2cc(Br)ccc21 (configuration not stated) was read as ASM inhibitor inconclusive, Mm-Cpn inhibitor -2%, p53 reactivator -5%, ALOX12 inh 6.3µM* and CCT chaperon mod 1.
For Cc1ccc(Nc2c(-c3ccc(C)o3)nc3cccc(C)n23)cc1 the results were PINK1 modulator 0% and ALOX12 inh 45µM*.
For O=C(O)c1cc(-c2ccc(/C=N/NC(=S)Nc3ccccc3)o2)ccc1Cl the results were ASM inhibitor 46%, Mm-Cpn inhibitor -9%, p53 reactivator 5%, PINK1 modulator 0%, ALOX12 inh 28µM* and CCT chaperon mod 0.
`O=C1/C(=C/c2cccs2)Cc2ccccc21` gave ASM inhibitor 3%, Mm-Cpn inhibitor -2%, p53 reactivator 40µM*, PINK1 modulator 2%, ALOX12 inh 8% and CCT chaperon mod 0.
For O=S1(=O)N[C@@H](Cc2ccccc2)COc2cc(NCCCN3CCOCC3)ccc21 the results were ALOX12 inh 50µM*.
Screening O=C(O)c1ccccc1NS(=O)(=O)c1cccc(-n2sc3ccccc3c2=O)c1 returned ASM inhibitor 5%, Mm-Cpn inhibitor 0%, p53 reactivator 18%, PINK1 modulator 1%, ALOX12 inh 0.22µM* and CCT chaperon mod 0.
N#Cc1nc(-c2ccccc2)oc1NCc1ccc2c(c1)OCO2 was read as ALOX12 inh -9%.
Screening COc1ccc(C(=O)NC(=S)Nc2cccc(S(=O)(=O)N3CCOCC3)c2)cc1 returned ASM inhibitor -1%, Mm-Cpn inhibitor 2%, p53 reactivator -2%, PINK1 modulator 2%, ALOX12 inh 28µM* and CCT chaperon mod 0.
CN1CCC(N(C)S(=O)(=O)c2ccc(NC(=O)COc3ccc(Br)cc3Cl)cc2)CC1 was read as ASM inhibitor -3%, Mm-Cpn inhibitor 2%, p53 reactivator 15%, PINK1 modulator -5%, ALOX12 inh inconclusive and CCT chaperon mod -3.
NC(=S)Nc1ccc(S(=O)(=O)c2ccc(NC(N)=S)cc2)cc1 was read as ASM inhibitor 1%, Mm-Cpn inhibitor -12%, p53 reactivator 3%, PINK1 modulator -2%, ALOX12 inh 40µM* and CCT chaperon mod -2.
`CN1CCCN(C(=O)c2ccc(Cl)cc2)c2ccccc21` gave ALOX12 inh 32µM*.
For CCc1nc2ccc(C(=O)Nc3cc(C)ccn3)cc2nc1CC the results were ALOX12 inh 20%.
Screening Cc1ccc(C(=O)Nc2c(NC3CCCC3)c3ccccc3oc2=O)cc1 returned ALOX12 inh 39%.
O=C(NCC1CCCO1)c1ccccc1 (configuration not stated) was read as ASM inhibitor 3%, PINK1 modulator -2%, ALOX12 inh 1% and CCT chaperon mod -1.
`COc1ccc(NC(=O)CN2C(=O)CSc3ccc(S(=O)(=O)N4CCCC4)cc32)cc1OC` gave ASM inhibitor 1%, Mm-Cpn inhibitor 0%, p53 reactivator -4%, PINK1 modulator -1%, ALOX12 inh inconclusive and CCT chaperon mod -37*.
`CCc1ccc(CNC(=O)c2cc3cn(C4CCCC4)cc3s2)cc1` gave ALOX12 inh 4.5µM*.
Screening Fc1ccc(CNc2nc(-c3ccc(Cl)cc3)cc(C(F)(F)F)n2)cc1 returned PINK1 modulator 40µM* and ALOX12 inh -25%.
Screening O=C(Nc1cccc2cccnc12)c1cccc(C(=O)Nc2cccc3cccnc23)c1 returned ALOX12 inh 2%.
Screening COc1ccc(-c2noc([C@@H]3C[C@@H](O)CN3Cc3ccccn3)n2)cc1 returned ALOX12 inh 65%[176 µM].
